Anthrax LF inh2 – inhibitors of Bacillus anthracis lethal factor protease; 0.12% of 360,000 active; multiplex microsphere protease cleavage assay, LF; inhibition, % at 10 µM; P15917; AID 588501; note: plate controls were buffer without enzyme for full effect and enzyme alone for no effect
Target sequence (P15917 whole entry, looked up): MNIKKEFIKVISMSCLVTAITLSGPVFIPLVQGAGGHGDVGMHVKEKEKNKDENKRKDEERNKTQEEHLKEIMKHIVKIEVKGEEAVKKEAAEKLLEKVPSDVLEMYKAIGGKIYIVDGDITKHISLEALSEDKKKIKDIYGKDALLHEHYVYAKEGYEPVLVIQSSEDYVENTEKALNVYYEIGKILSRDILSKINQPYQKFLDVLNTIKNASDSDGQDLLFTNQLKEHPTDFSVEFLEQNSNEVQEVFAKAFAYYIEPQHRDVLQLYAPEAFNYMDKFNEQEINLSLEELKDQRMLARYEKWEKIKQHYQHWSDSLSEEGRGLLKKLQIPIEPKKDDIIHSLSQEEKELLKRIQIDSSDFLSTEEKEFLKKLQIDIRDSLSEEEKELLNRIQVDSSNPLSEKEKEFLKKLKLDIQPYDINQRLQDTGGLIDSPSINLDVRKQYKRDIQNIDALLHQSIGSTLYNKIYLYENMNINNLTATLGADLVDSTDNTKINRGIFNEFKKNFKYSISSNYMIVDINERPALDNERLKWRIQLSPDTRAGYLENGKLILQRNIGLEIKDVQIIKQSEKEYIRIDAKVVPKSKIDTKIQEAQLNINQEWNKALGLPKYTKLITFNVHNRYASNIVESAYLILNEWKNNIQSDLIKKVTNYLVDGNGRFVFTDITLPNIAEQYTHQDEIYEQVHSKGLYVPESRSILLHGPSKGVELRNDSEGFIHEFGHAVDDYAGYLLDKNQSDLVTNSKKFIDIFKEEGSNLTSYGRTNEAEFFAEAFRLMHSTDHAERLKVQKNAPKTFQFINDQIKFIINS
BoNT A protease – blocks Botulinum neurotoxin A light chain protease; 0.17% of 360,000 active; multiplex microsphere protease substrate cleavage, flow cytometry; inhibition, % at 10 µM; note: plate controls were buffer without enzyme for full effect and enzyme alone for no effect
Bead autofluor – counter-screen for toxin protease inhibitors: compound fluorescence; compound autofluorescence counterscreen, microsphere flow cytometry; hits give high values; fluorescence intensity (concentration not given with the values); 3.1% of 360,000 active; in the data active = fluorescence intensity above about 16000; inconclusive = no clear call, values can overlap the other calls
TcdB GH inh – inhibitors of Clostridioides difficile toxin B glycohydrolase. P18177. TcdB glycohydrolase enzymatic assay, plate reader. inhibition, % at 9.99 µM. 0.24% of 350,000 active. AID 652162; in the data active = inhibition above about 10%
BoNT-F LC inh – blocks Botulinum neurotoxin F light chain protease. Multiplex microsphere protease cleavage assay, flow cytometry. inhibition, % at 10 µM. 0.22% of 360,000 active. AID 588497; in the data active = inhibition above about 35%, passing the limit was not always enough; inconclusive = no clear call, values can overlap the other calls; note: plate controls were buffer without enzyme for full effect and enzyme alone for no effect
Active calls of the source: *; ? = inconclusive; . = no result given. This excerpt belongs to a sample that is enriched for hits. Cut-off read from the data, not from the text of the source, unless noted: active = inhibition above about 30%; inconclusive = no clear call, values can overlap the other calls; inactive = below that.

SMILES	Anthrax LF inh2	BoNT A protease	Bead autofluor	TcdB GH inh	BoNT-F LC inh
CSc1nc2c(c(-c3ccccc3)c1C#N)CCC2	0.9	?	21295*	.	2.7
COc1ccc(O)c(-c2cc(-c3ccccc3Cl)[nH]n2)c1	6.4	-2.6	3698	1.4	-11.8
C[C@@H]1CN([C@@H](C)CO)C(=O)c2cccc(NS(=O)(=O)c3cn(C)cn3)c2O[C@H]1CN(C)CC1CC1	.	.	.	-2.0	.
CN(C)C(=O)C[C@@H]1CC[C@@H](NC(=O)C2CC2)[C@@H](CO)O1	.	.	.	1.1	.
Nc1ccc(/C=C/c2ccc3ncccc3c2)cc1	0.5	0.6	4114	-0.4	7.1
CCC(=O)N(C)C[C@@H]1Oc2cc(-c3ccccc3F)ccc2S(=O)(=O)N([C@H](C)CO)C[C@H]1C	.	.	.	-0.2	.
CN(C)CC(=O)Nc1ccc2c(c1)[C@@H]1C[C@H](CC(=O)NC3CCCCC3)O[C@@H](CO)[C@@H]1O2	.	.	.	-1.5	.
CC12CCC(C(=O)NC(c3ccccc3)c3ccccc3)(OC1=O)C2(C)C (stereo unspecified)	0.0	4.2	22368*	.	4.6
O=C(c1ccc([N+](=O)[O-])cc1)N(Cc1ccc(Cl)cc1)N1C(=O)CCCC1=O	-1.6	-5.0	17414*	0.3	-6.2
O=c1[nH]cnc2c1C(c1ccccc1[N+](=O)[O-])c1c(nc[nH]c1=O)O2	-1.8	2.7	20743*	.	2.6
CN1C(=O)c2cc(NC(=O)NCc3ccccc3)ccc2OC[C@@H]2O[C@@H](CC(=O)O)CC[C@@H]21	.	.	.	0.0	.
Cn1c(CNC(=O)C2CCCCC2)cc2cc(Cl)ccc21	4.9	0.6	3777	-0.3	?
Cc1ccc(N2CN=c3s/c(=C\c4ccccn4)c(=O)n3C2)cc1	1.3	?	18880*	.	3.7
COC(=O)c1sc(NC(=O)COc2ccc(C)cc2)nc1C	1.0	1.0	20397*	1.1	3.6
CNC[C@@H]1Oc2ccc(NC(=O)NC3CCCCC3)cc2CC(=O)N([C@H](C)CO)C[C@H]1C	.	.	.	-0.1	.
O=C1c2cccnc2C(O)N1Cc1ccccc1 (stereo unspecified)	-1.1	-1.3	11731	0.8	-13.4
CCOc1ccc(-n2c(C)nnc2SCC(=O)N(CC)CC)cc1	-1.0	1.2	19915*	.	-0.6
Cc1ccc(CC(NC(=O)c2ccccc2)C(=O)NC(C)C(=O)O)cc1 (stereo unspecified)	2.6	5.0	21689*	.	3.2
COCC(=O)N(C)C[C@H]1Oc2cc(-c3ccc(C)cc3)ccc2S(=O)(=O)N([C@H](C)CO)C[C@@H]1C	.	.	.	2.5	.
CCCNC(=O)C[C@H]1CC[C@@H]2[C@H](COc3ccc(NC(=O)Nc4cccc(C)c4)cc3C(=O)N2C)O1	.	.	.	0.8	.
Cc1ccc(S(=O)(=O)N(C)C[C@H]2OCCCC[C@H](C)Oc3ccc(NC(=O)CCCN(C)C)cc3C(=O)N([C@@H](C)CO)C[C@H]2C)cc1	.	.	.	-1.5	.
Cn1ccnc1SCC(=O)Nc1cccc(O)c1	-3.0	-1.9	17009*	0.7	0.2
O=C(Nc1ccc(Cl)c([N+](=O)[O-])c1)c1ccc(NCCCN2CCOCC2)c([N+](=O)[O-])c1	-2.3	0.7	23261*	.	-2.0
COc1ccc(NC(=O)C2CCN(c3nnnn3-c3ccccc3)CC2)cc1	-1.7	0.3	3605	.	2.6
COc1cc(C(=O)N(Cc2cc3cc(C)ccc3[nH]c2=O)CC2CCCO2)cc(OC)c1OC (stereo unspecified)	0.4	0.1	9658	.	3.2
SMILES	Anthrax LF inh2	BoNT A protease	Bead autofluor	TcdB GH inh	BoNT-F LC inh
O=c1[nH]c2ccsc2c(=O)n1-c1ccc(F)c(Cl)c1	-10.3	?	17764*	.	10.2
C=CCn1c(O)c(C(C)=NCc2cc(OC)cc(OC)c2)c(=O)[nH]c1=O	7.0	1.2	4258	.	?
CCn1cc(C(C)NC(=O)COc2ccc(Cl)cc2C)c(C)n1 (stereo unspecified)	-2.1	-5.1	23870*	.	-5.6
Nc1ccc(C#Cc2ccccc2)cc1	1.3	?	20219*	.	1.2
CO[C@H](CN(C)C(=O)c1cnccn1)[C@H](C)CN([C@H](C)CO)S(=O)(=O)c1ccc(C)cc1	.	.	.	-0.1	.
Cc1ccc(S(=O)(=O)O)c(C)c1N1CCCC1=O	2.0	-3.1	20761*	.	-5.6
Cc1ccc(C(=O)C(OC(=O)COc2ccccc2C)c2ccccc2)cc1 (stereo unspecified)	-6.0	-1.3	17155*	.	-7.0
COc1cccc(NC(=O)N(CCCN2CCOCC2)C(C)c2cc3ccccc3o2)c1 (stereo unspecified)	0.9	2.9	21426*	-0.2	3.7
O=C(NCc1cccnc1)c1ccc(Cl)c(Cl)c1	-1.9	-0.3	2843	.	-5.5

From PubChem BioAssay
